HCMV inh: qHTS Assay for inhibitors of the human cytomegalovirus (HCMV); HFF cells, HCMV-luciferase reporter, 72 h; stronger effect = lower value; activity change, negative = inhibition, % at 57.5 µM; 4.5% of 410,000 active; in the data active means activity change below about -60%; inconclusive means no clear call, values can overlap the other calls; inactive means above about -39%
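Screen run at 2 compound doses on HFFs infected with reporter HCMV, MOI 1 PFU/cell. Luciferase activity from cell lysates at 72 h post infection gave inhibition relative to buffer-only and Salinomycin wells.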
SARS PLP yeast: qHTS of Yeast-based Assay for SARS-CoV PLP; S. cerevisiae expressing SARS-CoV PLpro, growth rescue; Potency, µM (series often up to 32.9 µM), usual class: activators; 0.19% of 330,000 active; AID 485353, 2010; calls by dose curve; further: nearly all actives have a fitted effect of over 55% in size
FMDV inh: High Throughput Screening for Foot and Mouth Disease Virus Antivirals | FMDV antiviral cell-based qHTS | Potency, µM (highest dose often 57.9 µM), usual class: inhibitors | 1.2% of 410,000 active | AID 1159524, 2015; calls by dose curve; tested in HEK293T cells; further: read-out not given here; nearly all actives have a fitted effect of over 45% in size
MARV entry inh: qHTS for inhibitors of binding or entry into cells for Marburg Virus. Marburg virus pseudotyped entry inhibition, cell reporter. Potency, µM (doses to about 37.8 µM), most hits filed as inhibitors. 1.8% of 300,000 active. AID 540276, 2011; calls by dose curve; tested in HEK293 cells
LASV entry inh: qHTS for Inhibitors of binding or entry into cells for Lassa Virus. Lassa virus pseudotype entry inhibition, cell reporter. Potency, µM (titrated, usually from 37.9 µM), hits mostly inhibitors. 1.2% of 300,000 active. AID 540256, 2011; calls by dose curve; tested in HEK293 cells; further: nearly all actives have a fitted effect of over 50% in size
HCV inhibitor: qHTS Assay for Inhibitors of Hepatitis C Virus (HCV). Potency, µM (highest dose often 41.8 µM), actives largely listed as inhibitors. 3.4% of 340,000 active. Huh7.5.1 HCVcc-Cre infection, luciferase reporter, 44 h; active means well fitted inhibition curve with a large enough effect; inconclusive means small, poorly fitted or top-dose-only effect, or another doubt; inactive means no such curve, though single readings can be large or run the other way
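Cells (1,000/well) were plated 4 h before compound, then infected with HCVcc-Cre virus (~0.5 moi). After 44 h further culture, infection was read as luciferase luminescence following a 15 min substrate incubation at room temperature.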
A number is an active result; i = inactive; ? = inconclusive; nt = not tested or not shown; [ ] = another dose, or the depositor's remark. Compounds with a hit are over-represented: about 8% of the library has one in this group of screens.

SMILES	HCMV inh	SARS PLP yeast	FMDV inh	MARV entry inh	LASV entry inh	HCV inhibitor
CCc1ccc(NC(=O)c2ccc(F)c(S(=O)(=O)NCCc3ccc(OC)c(OC)c3)c2)cc1	-83.3	nt	?	nt	?	nt
COCCNC(=O)C1CCN(C(=O)c2cc3sccc3n2Cc2ccc(Cl)cc2)CC1	nt	nt	?	7.94µM	nt	nt
Cc1c(C(=O)NCc2ccccc2C(F)(F)F)sc(=O)n1Cc1cccc(C(F)(F)F)c1	i	nt	i	nt	nt	nt
COc1cccc(NC(=O)c2ccc(NCCCN3CCC(C)CC3)c([N+](=O)[O-])c2)c1	i	i	i	3.98µM	i	?
O=C(CSc1nc2cc(Cl)ccc2s1)NCC1CCCO1 (stereo unspecified)	i	nt	i	?	i	i
COc1ccc(-c2c3c(=O)n(C)c(=O)n(C)c3c3n2-c2ccccc2NC3c2ccco2)cc1 (stereo unspecified)	i	nt	?	?	i	nt
COc1ccc(CCNc2nc3c(c(=O)n(C)c(=O)n3C)n2Cc2ccccc2Cl)cc1OC	i	nt	?	i	?	nt
Cc1ccc(CNC(=O)c2ccc(CSCc3cccc(C)c3)o2)cc1	i	nt	i	nt	i	nt
CC(=O)C1=C(C)N(CC#C[Si](C)(C)C)C(=O)N(C(C)=O)C1c1ccccc1 (stereo unspecified)	nt	nt	nt	i	?	nt
CCC[C@H]1[C@@H](NS(=O)(=O)c2ccccc2)CC[C@@]23CCCN2C(=O)CCC[C@@H]13	i	nt	nt	nt	nt	nt
CCN1CCCC1CNC(=O)CN(C)S(=O)(=O)c1ccc(Cl)cc1 (stereo unspecified)	i	i	i	i	i	i
O=C(Nc1ccccc1)Nc1ccc(Cl)c([N+](=O)[O-])c1	?	i	i	?	?	13µM
Cc1cc(C)c2nc(/N=C(\N)NC(=O)c3ccccc3)nc(C)c2c1	i	i	i	?	i	i
COc1cccc(C2=NOC(C(=O)NCc3ccc(F)cc3)C2)c1 (stereo unspecified)	i	i	i	i	i	i
CC1=CC(=O)C(C(C)C)=C/C1=C(\c1cc(C(C)C)c(OP(=O)(O)O)cc1C)c1ccccc1C(=O)O	-98	i	i	?	?	?
CCC(=NCCOc1ccc(Cl)cc1)c1c(O)n(C)c(=O)n(C)c1=O	?	i	25.1µM	i	i	i
COc1ccc2nc(N/C(N)=N/C(=S)Nc3ccccc3)nc(C)c2c1	i	i	i	?	i	11µM
COc1cc(NC(=O)c2csc(C(O)c3ccc(C(C)(C)C)cc3)n2)cc(OC)c1OC (stereo unspecified)	i	nt	nt	nt	nt	nt
CCOc1ccc(/C=N/NC(=O)C2CC2)c(OCC)c1	i	i	i	i	i	4.47µM
Cc1ccccc1-n1c(O)c(C=Nc2ccc3c(c2)OCO3)c(=O)[nH]c1=O	i	i	i	i	i	i
C[C@H](N[C@@H](C)CCc1ccccc1)[C@H](O)c1ccc(O)cc1	nt	nt	nt	i	nt	nt
CCOCN(C(=O)Cn1c(C)nc2ccccc21)c1c(C)cccc1CC	i	nt	i	i	i	nt
COc1ccc(C2CC(c3ccccc3)=NN2C(=O)COC(=O)c2nc3nc(C)cc(C)n3n2)cc1 (stereo unspecified)	i	i	i	i	i	10µM
CN(C)S(=O)(=O)c1ccc(C(=O)Nc2ccccc2[N+](=O)[O-])cc1	-65.0	i	i	i	i	i
CCOc1ccc(NC(=O)CN(C)C(=O)c2ccccc2OCc2cccc(C)c2)cc1OCC	i	i	i	?	?	10µM
SMILES	HCMV inh	SARS PLP yeast	FMDV inh	MARV entry inh	LASV entry inh	HCV inhibitor
Cn1cnc([N+](=O)[O-])c1Oc1ccc2ccccc2c1	i	i	18µM	?	?	?
Nc1nnc(SCC(=O)N2CCc3ccccc3C2)s1	i	i	i	i	?	i
COc1cccc(/C=C2\SC(=S)N(CCCC(=O)N3CCCCC3)C2=O)c1	i	i	i	nt	nt	13µM
CCN(CC)CCNC(=O)c1cc2cc(Br)ccc2s1	i	i	i	?	i	13µM
COc1ccc2c(c1OC)C(=O)OC2	i	i	i	nt	nt	i
CSc1ccc(Cn2c(C)c(C(=O)NCc3ccc4c(c3)OCCO4)sc2=O)cc1	-74	nt	?	nt	nt	nt
CN(C(=O)CCl)C1CCCc2ccccc21 (stereo unspecified)	i	i	16µM	nt	nt	?
COC(=O)C1=C2C=CCCN2C(=O)NC1c1ccccc1 (stereo unspecified)	nt	nt	nt	i	nt	nt
CN1CCC(NC(=O)c2cc(-c3cccc(Br)c3)nc3ccccc23)CC1	i	i	i	10µM	?	11µM
O=C(CNc1ccccc1)N/N=C/c1ccc([N+](=O)[O-])o1	-81.7	i	i	18.3µM	?	?
COc1ccc(C(C(=O)NC2CCCC2)N(Cc2cccnc2)C(=O)c2snc(C(N)=O)c2N)cc1 (stereo unspecified)	i	i	i	?	i	i
COc1ccccc1NC(=O)N1CCN(c2cc(-c3ccccc3)nc3ncnn23)CC1	-95.4	i	31.6µM	?	i	10µM
CCCCOc1cc(C(=O)NCCN(CC)CC)c2ccccc2n1	i	i	i	10µM	13µM	i[8.37 µM]
Cc1ccc(-n2nc3c(=O)n(CC(=O)NC(C)CCc4ccccc4)nc(C)c3c2C)cc1 (stereo unspecified)	nt	i	?	nt	nt	2.2µM
CCOc1cc(CNC(CC)CO)ccc1OCC(=O)Nc1cccc(C(F)(F)F)c1 (stereo unspecified)	i	i	i	nt	nt	1.1µM
COc1ccc(Cc2nc(-c3ccc(-n4cccc4)cc3)no2)cc1	i	i	i	i	i	i
COC(=O)N1c2ccccc2C23[C@@H]4CN5CCC[C@]6(CCC12C(O)(C6)C4=O)[C@H]53	nt	nt	i	nt	nt	nt
Cc1ccc(-c2nnc(Nc3ccc(OC(F)(F)Cl)cc3)c3ccccc23)cc1S(=O)(=O)NC(C)(C)CO	-95	nt	i	?	i	nt
CCCNC(=O)[C@H]1[C@H](CO)[C@H]2Cn3c(ccc(-c4ccc(F)cc4)c3=O)[C@@H]1N2C(=O)NC(C)C	i	nt	nt	nt	nt	nt
O=C(Nc1ccc2c(c1)CCC2)c1ccc(F)c(S(=O)(=O)N2CCOCC2)c1	?	i	i	?	?	16µM
CCc1ccc(NC(=O)CC2C(=O)N(c3cccc(OC)c3)C(=O)N2C2CCCC2)cc1 (stereo unspecified)	i	nt	i	nt	?	nt
CCn1cc(C(=O)NCCc2ccc(Cl)cc2)c(=O)c2cc(S(=O)(=O)N3CCc4ccccc4C3)ccc21	i	nt	i	i	i	nt
CC(=O)N1c2ccc(F)c(F)c2C[C@H]1C	i	i	i	nt	nt	i
O=C(c1cnccn1)N1CCC2(CC1)CN(Cc1nccs1)C2	nt	nt	i	nt	nt	nt
CNC(=S)n1cnc(N)n1	-64.7	i	i	nt	nt	i
CCOC(=O)[C@]12Cc3c(cc(OC)c(OC)c3OC)[C@H]1N(Cc1ccccc1)C(=O)c1cc(OC)ccc12	-107	nt	18µM	nt	nt	nt
C/C(=N\NC(=O)c1ccc(F)cc1)c1ccc(N2CCOCC2)cc1	i	i	i	?	i	i
CCOC(=O)Nc1nnc(-c2ccc(OC)cc2)s1	i	i	nt	?	i	i
Cc1ccc(S(=O)(=O)CC(CN2CCCCC2)N2CCCCC2)cc1 (stereo unspecified)	-98.8	i	28.2µM	i	i	15.8µM
O=c1oc2ccccc2c2c1C1O[C@](c3ccsc3)(Cc3c1ccc1ccccc31)O2	nt	i[6.58 µM]	nt	nt	nt	nt

Screens: PubChem, National Center for Advancing Translational Sciences (NCATS)
